These results are taken from PubChem BioAssay (NCI).

Compounds without any hit were thinned out: in the full panel of roughly 83,000, 20% have a hit.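 Cells were grown in 96-well plates and exposed to the test compound at a single concentration for 48 hours; results are reported as percent growth, with values below 10 considered active.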 Unmarked numbers belong to inactive results. Active and inactive are the calls of the source.

Holding throughout (experiment): NCI-60 one-dose screen, 48 h (100 = growth as untreated, 0 = no growth, -100 = all killed)
Holding throughout (details): 10 µM unless noted

Assay [1] deals with SK-MEL-2 melanoma.
In assay [2] the test system is SN12C renal.
In assay [3] the test system is UO-31 renal.
Assay [4] deals with TK-10 renal.
In assay [5] the test system is ACHN renal.
The test system of assay [6] is CAKI-1 renal.
The subject of assay [7] is A498 renal.
The subject of assay [8] is CCRF-CEM leukemia.
Assay [9] relates to SR leukemia.
Assay [10] concerns RPMI-8226 leukemia.
For assay [11], the system named is OVCAR-8 ovarian.
The test system of assay [12] is OVCAR-5 ovarian.
Assay [13] relates to OVCAR-4 ovarian.
For assay [14], the system named is SK-OV-3 ovarian.
Assay [15] has as its system IGROV1 ovarian.
Assay [16] deals with OVCAR-3 ovarian.
Assay [17] concerns HS 578T breast.
The subject of assay [18] is NCI/ADR-RES ovarian.
Assay [19] concerns MOLT-4 leukemia.
Assay [20] deals with EKVX NSCLC.

Turning to `COc1ccc(OC)c(Nc2nc3nonc3nc2Nc2cccc(Br)c2)c1`, the growth in assay [1] is -17.4% (active); in assay [2], 12.4%; in assay [3], 3.39% (active); in assay [4], 7.4% (active); in [5], -22.5% (active); in assay [6] it was 0.162% (active). In addition, the growth in [7] is -39.9% (active); in [8], 12.4%; in assay [9], 19.6%; in assay [10] it was 2.67% (active); in assay [11] it was 10.5%; in [12], 9% (active). In addition, the growth in assay [13] was 12.1%; in [14] it was 3.28% (active); in assay [15], 46.1%; in assay [16], 10.1%; in [17], 7.84% (active); in assay [18], 9.06% (active).
For the compound `CCCCCCCSc1ccc(C(=O)O)cc1`, the growth in [1] was 103%; in assay [3] it was 84%; in assay [4], 105%; in [5], 94.6%; in assay [6], 103%; in assay [7], 97.5%. Moreover, the growth was 91.5% in assay [8]; 106% in assay [19]; 104% in assay [9]; 92.1% in assay [10]; 95.7% in assay [11]; 110% in [12]. For the same compound, the growth in [13] was 93.9%; in assay [14], 102%; in assay [15] it was 101%; in [16] it was 118%; in [18], 109%.
As to `Cc1cnc(Nc2ccc(N3CCN(C)CC3)cc2)nc1Nc1ccc(Cl)c(NS(=O)(=O)C(C)(C)C)c1`, the growth was 32.5% in assay [20]; 34% in [2]; -20.7% (active) in assay [3]; 0.435% (active) in assay [4]; -4.72% (active) in assay [5]; 25% in assay [6]. Further, the growth in [7] is -85.4% (active); in [8], 34.2%; in assay [19], 10% (active); in [9], -3.93% (active); in assay [10], 5.58% (active); in assay [11], 21.7%. Further, the growth in [12] was 19.9%; in assay [13], 27.9%; in assay [14], -6.97% (active); in [15], 6.84% (active); in [16] it was 9.51% (active); in [17], -6.51% (active). In assay [18], the growth is 21%.
With `CC(C)(C)N1CC(OC(N)=O)C1`, the growth was 90.2% in assay [20]; 100% in assay [2]; 85.5% in assay [3]; 94.8% in [4]; 106% in assay [5]; 41% in assay [6]. Besides, the growth is 105% in [7]; 133% in assay [19]; 128% in assay [9]; 84.9% in [11]; 110% in [12]; 101% in assay [13]. Moreover, the growth is 113% in [14]; 110% in assay [15]; 120% in assay [16]; 116% in [17]; 117% in [18].
In the case of `COc1cc(/C=C2\C=C(c3ccccc3)N(CCc3ccccc3)C2=O)cc(OC)c1OC`, the growth was 69.2% in [20]; 82% in assay [2]; 69.2% in assay [3]; 81.9% in assay [4]; 30.9% in assay [5]; 34.2% in assay [7]. Also, the growth in assay [8] is 100%; in [9], 85.5%; in [10], 83.3%; in assay [11], 38.5%; in assay [12], 105%; in [13], 33.4%. The growth in assay [14] is 62.9%; in assay [15] it was 83.1%; in assay [16], 87.7%; in assay [17], 23.2%; in [18], 66.8%.
`N#Cc1c(-c2ccc(C(F)(F)F)cc2)cc(N2CC(O)C2)n2c1nc1ccccc12`: the growth was 63.6% in [20]; 72.3% in [2]; 54.5% in assay [3]; 64% in assay [4]; 43.4% in assay [5]; 72.1% in assay [6]. Further, the growth in assay [7] was -4.38% (active); in assay [8] it was 102%; in assay [19], 103%; in assay [9], 73.5%; in assay [10] it was 78.8%; in assay [11], 19.4%. For the same compound, the growth in assay [12] was 77.5%; in assay [13], -29.8% (active); in assay [14] it was 18.8%; in [15], 60.9%; in assay [16], 48.4%; in assay [18], 38.3%.
For `Clc1ccc(-c2nnc(Cn3ccnc3)o2)cc1`, the growth in [20] is 104%; in [2], 90.1%; in assay [3], 87%; in assay [4] it was 128%; in assay [5], 98.9%; in [7], 96.1%. Also, the growth in assay [8] is 107%; in assay [19], 96.5%; in assay [9] it was 94.3%; in assay [10], 112%; in [12], 96.2%; in assay [13] it was 102%. For the same compound, the growth is 107% in [14]; 108% in assay [15]; 116% in assay [16]; 95.1% in [17]; 106% in assay [18].
Regarding `O=C1C2=C(CCN(Cc3ccccc3)C2)N2CCN=C2N1Cc1ccc(C(F)(F)F)cc1`, the growth in assay [20] is 20.6%; in assay [2] it was 23.1%; in [4] it was 37.7%; in assay [5] it was 31.3%; in assay [6], 28.6%; in [7] it was -0.0454% (active). Moreover, the growth in assay [8] is 52.6%; in assay [19], 59.8%; in [9], 49.5%; in [10], 19%; in assay [11], 17%; in assay [12], 56.9%. Further, the growth in assay [13] was -4.49% (active); in [14] it was 21%; in assay [15], 33%; in assay [16], 23.9%; in assay [17], 36%; in assay [18] it was 16.6%.
As for `O=c1ccn(C2OC(F)(CO)C(O)C2F)c(=O)[nH]1` (stereo not drawn), the growth in assay [20] was 91.2%; in [2], 102%; in [4] it was 90.3%; in assay [5], 98.9%; in assay [6], 94.3%; in [8] it was 103%. Also, the growth in [19] was 99.8%; in assay [9], 101%; in [10] it was 106%; in assay [11], 98.3%; in [12], 103%; in assay [13], 105%. Besides, the growth in [14] is 93.4%; in [15], 112%; in assay [16] it was 107%; in assay [17], 94.1%; in [18] it was 101%.
